Sampled rows, rich in hits. Any-hit rate of the full collection: about 6.1%.
TGFb inhibitor: TGF-b pathway inhibition | Potency, µM (titrated, usually from 46.1 µM), for the others: at the top dose activity, negative = inhibition, hits mostly inhibitors | AID 588855 | HepG2 CAGA-GFP TGF-b/SMAD3 reporter, GFP fluorescence, 18 h; TGF-beta stimulated, 500 pg/mL final | hit rate 1.2% among 410,000; note: % is set by controls: 0 for no effect and ±100 for the full control effect; nearly all actives have a fitted effect of over 65% in size
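TGF-beta reporter screen: HEPG2 CAGA-GFP, 1% FBS, 500 pg/mL TGF-beta final, 18 h; per-cell GFP summed per well; curves fitted and categorized by class.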
RORg inh: ROR gamma (mouse) transcription inhibition; Potency, µM (doses to about 53.6 µM), without a hit: at the top dose activity change, negative = inhibition, usual class: inhibitors; Drosophila S2 Gal4-RORgamma UAS-luciferase reporter, 20 h; hit rate 5.4% among 310,000; note: % is set by controls: 0 for no effect and ±100 for the full control effect; nearly all actives have a fitted effect of over 60% in size
Target sequence (P51450 whole entry, looked up, the tested form may be a part): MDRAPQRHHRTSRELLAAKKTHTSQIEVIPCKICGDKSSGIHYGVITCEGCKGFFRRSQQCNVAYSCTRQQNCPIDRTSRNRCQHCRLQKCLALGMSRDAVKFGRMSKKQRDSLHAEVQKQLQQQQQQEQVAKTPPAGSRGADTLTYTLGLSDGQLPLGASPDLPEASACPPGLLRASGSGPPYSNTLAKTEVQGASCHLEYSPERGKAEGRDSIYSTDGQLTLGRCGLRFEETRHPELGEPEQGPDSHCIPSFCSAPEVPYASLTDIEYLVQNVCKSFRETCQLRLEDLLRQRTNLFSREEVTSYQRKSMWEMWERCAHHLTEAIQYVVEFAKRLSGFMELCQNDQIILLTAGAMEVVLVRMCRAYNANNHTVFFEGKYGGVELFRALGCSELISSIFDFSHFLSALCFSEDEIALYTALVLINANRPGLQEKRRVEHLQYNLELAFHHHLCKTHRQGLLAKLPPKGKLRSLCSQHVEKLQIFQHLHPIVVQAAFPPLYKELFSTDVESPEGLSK
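Drosophila S2 cells stably expressing Gal4-DBD/mouse RORγ fusion under metallothionein promoter plus UAS-luciferase; compound 1 h, then 700 uM CuSO4 induction for 20 h at ambient temperature; inhibition read as reduced luminescence.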
VP16 counter: counter-screen for ROR gamma inhibitors: Gal4-VP16 reporter | Drosophila S2 Gal4-VP16 UAS-luciferase, luminescence, 20 h | hit rate 3.5% among 310,000 | Potency, µM (titrated, usually from 53.6 µM), without a hit: top-dose activity, negative = inhibition, usual class: inhibitors;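 note: Gal4-VP16 expression switched on by copper sulfate through the metallothionein promoter; % is set by controls: 0 for no effect and ±100 for the full control effect; nearly all actives have a fitted effect of over 50% in size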
HepG2 tox: kills HepG2 cells in TGF-b inhibitor counter-screen. HepG2 CAGA-GFP viability, ATP luminescence, 18 h. Potency, µM (titrated, usually from 46.1 µM), for the others: top-dose activity change, negative = cytotoxicity, most hits filed as cytotoxic. hit rate 0.76% among 410,000. AID 588856
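CellTiter-Glo luminescence gave cytotoxicity after 18 hours at 37 degrees C. The cells were HepG2 CAGA-GFP in 1% FBS DMEM, stimulated with 500 pg/mL TGF-beta after compound addition. %Activity was normalised to no-cell wells (complete cell-killing) and DMSO (no toxicity), and curves were fitted and classified.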
ATXN2 expr inh: ATXN2 expression inhibition; Potency, µM (series often up to 57 µM), without a hit: at the highest dose activity change, negative = inhibition, usual class: inhibitors; hit rate 0.72% among 360,000; HEK-293 ATXN2-luciferase reporter, luminescence, 24 h; note: % is set by controls: 0 for no effect and ±100 for the full control effect; nearly all actives have a fitted effect of over 55% in size
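ATXN2-luciferase reporter cells (luciferase flanked by upstream and downstream ATXN2 gene portions) were treated 24 h at 37 °C with compounds at up to 57 uM. SteadyGlo luminescence gave expression; GF-AFC fluorescence gave viability.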
ATXN viability: viability counter-screen for ATXN expression inhibitors | S2 cells (HEK-293 line with an ATXN2-luciferase reporter) viability, CellTiter-Fluor protease fluorescence, 24 h | Potency, µM (titrated, usually from 56.7 µM), actives largely listed as cytotoxic | hit rate 0.49% among 400,000 | AID 651635; note: nearly all actives have a fitted effect of over 40% in size
Starred values were filed as active, the others as inactive; i = inactive; ? = inconclusive; . = no result given; [ ] = another dose, or the depositor's remark. Calls come from the whole dose curve; as a rule, active = well fitted curve in the direction sought with a large enough effect; inconclusive = small, poorly fitted or top-dose-only effect, or another doubt; inactive = no such curve, though single readings can be large; an effect the other way counts as inactive or inconclusive. Potency is the fitted concentration of half-maximal effect.

SMILES | TGFb inhibitor | RORg inh | VP16 counter | HepG2 tox | ATXN2 expr inh | ATXN viability
COc1ccccc1C(=O)NC(=S)N1CCCc2ccccc21 | -4% | 7.9µM* | ? | -21% | 69% | i
CCC(=O)N1CCc2cc(Br)cc(S(=O)(=O)NCCc3ccc(C)cc3)c21 | -16% | . | . | -5% | . | .
CCC(C)NC(=O)c1ccc(Cn2c(=O)c3cccn3c3cccnc32)cc1 (stereo not given) | -30% | . | . | -7% | . | .
O=C(NC(=S)NC1C2CC3CC(C2)CC1C3)c1ccccc1 (stereo not given) | -29% | 1.6µM* | 1.8µM* | -18% | 0% | i
CCOC(=O)c1cnc2ccc(OCC)cc2c1NCCc1ccc(OC)c(OC)c1 | 13µM* | . | . | -48% | . | .
COCCn1c(-c2ccc(OC)cc2)cnc1SCC(=O)Nc1cccc2ccccc12 | 0% | 5µM* | 21% | -11% | 2% | i
CC1CCCCN1C(=O)CSc1nc2ccccc2nc1Cc1ccc(Cl)cc1 (stereo not given) | ? | . | . | -1% | ? | ?
Cc1cc(C)n2nc(CNC(=O)c3c(F)cccc3F)nc2n1 | -54% | . | . | 4% | . | .
CN(C)CC[C@@](O)(c1ccccc1)c1ccccc1Cl | . | 9% | -9% | . | . | .
Cc1ccc2c(C)ccnc2c1 | ? | . | . | -18% | . | .
COc1ccc(-c2nnc(NC(=O)C3CC3)o2)cc1 | -16% | 5µM* | 10µM* | -6% | 2% | i
CC(C)(C)c1ccc(/C=N/NC(=S)Nc2cccnc2)cc1 | . | 0.18µM* | 1.3µM* | . | . | .
CCn1c(C(=O)N2CCC(C(=O)N3CCN(c4ccc(OC)cc4)CC3)CC2)cc2sccc21 | -25% | . | . | -15% | . | .
Cc1cccc(N(C)C(=O)CSc2nc3ncccc3o2)c1 | -2% | . | . | -2% | 20% | i
Cc1ccccc1NC(=S)N(Cc1ccccn1)Cc1ccccc1Cl | ? | 6.3µM* | ? | -24% | ? | ?
CCSc1nc2n(n1)C(c1ccc(C(=O)O)cc1)C(C(=O)Nc1ccccc1C)=C(C)N2 (stereo not given) | 3% | . | . | -2% | -4% | i
Cn1c(=O)c2c(nc(NCc3ccc4c(c3)OCO4)n2Cc2ccccc2F)n(C)c1=O | -4% | 1% | 18µM* | -3% | 4% | i
O=C1NC2(CCCCC2)N=C1c1ccc(F)cc1 | -19% | 1% | 10% | -1% | 21% | i
COc1ccccc1/C=C/C=N/NC(=O)c1cc(-c2ccco2)[nH]n1 | 33% | 11µM* | ? | 10% | -19% | ?
O=C(CCC(=O)OCC(=O)c1ccc(Cl)cc1Cl)Nc1cccc2cccnc12 | -2% | 20% | -17% | -7% | 1% | i
S=c1nc(COc2ccccc2)[nH]c2ccccc12 | 18% | 1.6µM* | 18µM* | 3% | . | i
CCOCCCNC(=O)Cn1nc(CC)n2c(cc3c(OC)cccc32)c1=O | 0% | . | . | -20% | 4% | i
CC(C)C(=O)NC(=S)Nc1c(Cl)ccc2nsnc12 | -4% | 13µM* | -2% | -51% | 15% | i
CC(=O)Nc1ccc(-c2ccnc3c2CC(C(=O)Nc2cccc(C(C)=O)c2)O3)cc1 (stereo not given) | 7% | . | . | -4% | 3% | i
COc1ccc(CNC(=O)CSc2nn3c(=O)c(C(C)(C)C)nnc3s2)cc1OC | 6% | 3.5µM* | 2% | -5% | 16% | ?
CC(=O)c1sc2c(c1C)c(=O)n(-c1ccc(Cl)cc1)c(=O)n2Cc1cc(=O)n2cc(Cl)ccc2n1 | -4% | . | . | 11% | 2% | i

Bioassay records deposited in PubChem by National Center for Advancing Translational Sciences (NCATS).
